Test results as given in PubChem BioAssay.
The source made the active and inactive calls.

How the values were obtained:
[1] = small molecules captured by biotinylated probe aFSTL3 – biochemical, small-molecule microarray, fluorescence 635/667, stem cell growth factor project, primary screen (AID 1064); details: higher = more signal;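 further: measures binding of the biotinylated anti-FSTL3 antibody to printed compounds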
[2] = binders from COS7 lysate, DM2A8 probe, primary screen, torsin A project, cell lysate, small-molecule microarray, fluorescence 635/667 (AID 1065); details: higher = more signal, COS7 lysate expressing mutant human TOR1A
[3] = small molecules captured by biotinylated probe aFGF2 – biochemical, small-molecule microarray, fluorescence 635/667, stem cell growth factor project, primary screen (AID 1067); details: higher = more signal;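 further: measures binding of biotinylated aFGF2 protein to printed compounds on slides; z-score merges feature fluorescence and signal-to-noise across triplicate slides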
[4] = small molecules captured by biotinylated probe aFGF10 – biochemical, small-molecule microarray, fluorescence 635/667, stem cell growth factor project, primary screen (AID 1071); details: higher = more signal;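 further: score merges 667 nm spot intensity and signal to noise from triplicate slides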
[5] = molecular target: Neurogenic locus notch homolog protein 2 (Homo sapiens) (UniProt Q04721); assay: small molecules binding Notch2 protein – biochemical, small-molecule microarray, 635 nm fluorescence, stem cell growth factors, primary screen (AID 1073); details: higher = more signal
[6] = molecular target: Pro-neuregulin-1, membrane-bound isoform (Homo sapiens) (UniProt Q02297); assay: small molecules binding neuregulin-1 protein – biochemical, small-molecule microarray, fluorescence 635/667, psychiatric disease protein project, primary screen (AID 1075); details: NRG1 binding, 635 nm fluorescence, higher = more signal;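 further: score combines 667 nm spot fluorescence with signal to noise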
[7] = test system: Neuregulin-1 EGF-like domain; assay: small molecules binding NRG1 EGF domain – biochemical, small-molecule microarray, 635 nm fluorescence, primary screen (AID 1081); details: higher = more signal;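 further: binding of the protein to compounds printed on small-molecule microarray slides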
[8] = FRG1 expression reporter modulators in myotubes – cell-based, C2C12 myotubes, firefly/Renilla luciferase, luminescence, FRG1 inhibition for FSHD, primary screen (AID 1084); details: FRG1 promoter luciferase, higher = more signal, called active from +8 up or from −8 down
[9] = small molecules captured by biotinylated probe aFST – biochemical, small-molecule microarray, fluorescence 635/667, stem cell growth factor project, primary screen (AID 1086); details: higher = more signal;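 further: score merges 667 nm fluorescence with signal-to-noise of each printed compound spot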
[10] = binders of probe aHhip on microarray, primary screen, stem cell growth factor project, biochemical, small-molecule microarray, fluorescence 635/667 (AID 1087); details: higher = more signal;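 further: score merges spot fluorescence at 667nm with spot signal to noise ratio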

Neurogenic locus notch homolog protein 2 (Homo sapiens), sequence (Q04721 whole entry, looked up, canonical isoform): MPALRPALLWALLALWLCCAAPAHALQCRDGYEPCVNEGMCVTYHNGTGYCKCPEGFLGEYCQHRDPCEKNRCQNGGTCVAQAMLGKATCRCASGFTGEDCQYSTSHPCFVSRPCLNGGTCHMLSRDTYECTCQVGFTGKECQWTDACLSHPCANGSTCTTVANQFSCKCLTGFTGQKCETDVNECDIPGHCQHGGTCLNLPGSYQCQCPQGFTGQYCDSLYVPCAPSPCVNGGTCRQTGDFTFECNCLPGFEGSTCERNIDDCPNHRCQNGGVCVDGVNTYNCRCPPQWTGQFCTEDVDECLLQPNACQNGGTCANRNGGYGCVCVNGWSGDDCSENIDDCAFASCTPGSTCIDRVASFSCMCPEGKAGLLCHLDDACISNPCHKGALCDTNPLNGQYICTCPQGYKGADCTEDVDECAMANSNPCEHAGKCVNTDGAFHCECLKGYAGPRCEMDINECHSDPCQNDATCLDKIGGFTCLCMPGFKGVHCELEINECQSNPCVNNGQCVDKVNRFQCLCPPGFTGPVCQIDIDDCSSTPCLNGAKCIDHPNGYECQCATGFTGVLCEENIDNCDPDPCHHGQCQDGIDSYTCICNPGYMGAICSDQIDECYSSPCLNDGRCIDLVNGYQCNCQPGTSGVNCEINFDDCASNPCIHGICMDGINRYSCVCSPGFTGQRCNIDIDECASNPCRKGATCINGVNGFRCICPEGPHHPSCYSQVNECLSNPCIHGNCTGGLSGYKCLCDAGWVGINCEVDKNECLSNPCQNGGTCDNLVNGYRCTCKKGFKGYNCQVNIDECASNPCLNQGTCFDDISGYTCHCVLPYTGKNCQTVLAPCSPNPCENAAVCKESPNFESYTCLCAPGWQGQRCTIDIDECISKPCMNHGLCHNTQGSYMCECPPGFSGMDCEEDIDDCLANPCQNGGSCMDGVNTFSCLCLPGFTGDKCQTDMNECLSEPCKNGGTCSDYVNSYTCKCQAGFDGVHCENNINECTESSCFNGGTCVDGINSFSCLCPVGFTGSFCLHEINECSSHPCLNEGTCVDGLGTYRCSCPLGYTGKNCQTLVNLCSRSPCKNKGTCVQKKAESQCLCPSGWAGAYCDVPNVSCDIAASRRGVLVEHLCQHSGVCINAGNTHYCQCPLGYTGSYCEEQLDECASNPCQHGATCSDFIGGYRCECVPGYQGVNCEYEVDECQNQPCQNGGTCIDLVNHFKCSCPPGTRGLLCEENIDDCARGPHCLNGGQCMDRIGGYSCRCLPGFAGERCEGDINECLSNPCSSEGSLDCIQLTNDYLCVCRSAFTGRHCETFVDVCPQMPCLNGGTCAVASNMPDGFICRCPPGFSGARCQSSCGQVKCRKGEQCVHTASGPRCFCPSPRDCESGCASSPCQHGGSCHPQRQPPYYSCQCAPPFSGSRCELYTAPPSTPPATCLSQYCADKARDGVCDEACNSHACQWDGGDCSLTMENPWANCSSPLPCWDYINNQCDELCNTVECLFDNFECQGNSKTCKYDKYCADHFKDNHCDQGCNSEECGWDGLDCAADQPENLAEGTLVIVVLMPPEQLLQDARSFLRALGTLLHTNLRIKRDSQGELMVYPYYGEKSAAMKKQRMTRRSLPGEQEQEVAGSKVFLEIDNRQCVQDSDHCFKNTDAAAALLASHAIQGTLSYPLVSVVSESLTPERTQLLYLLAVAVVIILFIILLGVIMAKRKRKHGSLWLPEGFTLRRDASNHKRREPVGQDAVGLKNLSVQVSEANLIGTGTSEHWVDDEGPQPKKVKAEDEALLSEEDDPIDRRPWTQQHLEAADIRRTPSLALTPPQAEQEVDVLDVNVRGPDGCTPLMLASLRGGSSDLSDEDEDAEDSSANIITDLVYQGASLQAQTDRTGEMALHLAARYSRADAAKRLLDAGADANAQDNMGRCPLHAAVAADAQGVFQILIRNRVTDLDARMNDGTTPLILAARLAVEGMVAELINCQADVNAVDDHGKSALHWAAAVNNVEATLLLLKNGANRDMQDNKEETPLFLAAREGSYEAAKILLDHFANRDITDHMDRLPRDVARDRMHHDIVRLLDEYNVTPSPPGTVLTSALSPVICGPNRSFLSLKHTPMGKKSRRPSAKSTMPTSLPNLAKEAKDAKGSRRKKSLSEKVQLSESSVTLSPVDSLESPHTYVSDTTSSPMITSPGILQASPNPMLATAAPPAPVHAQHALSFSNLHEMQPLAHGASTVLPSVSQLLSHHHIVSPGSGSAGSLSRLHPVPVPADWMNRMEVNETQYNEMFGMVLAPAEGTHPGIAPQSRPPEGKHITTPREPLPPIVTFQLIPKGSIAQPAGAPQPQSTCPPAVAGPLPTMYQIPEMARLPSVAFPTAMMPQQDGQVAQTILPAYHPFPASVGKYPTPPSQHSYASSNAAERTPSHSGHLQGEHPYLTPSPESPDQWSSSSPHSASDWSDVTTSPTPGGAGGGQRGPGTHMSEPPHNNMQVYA
Pro-neuregulin-1, membrane-bound isoform (Homo sapiens), sequence (Q02297 whole entry, looked up, the tested form may be a part, canonical isoform): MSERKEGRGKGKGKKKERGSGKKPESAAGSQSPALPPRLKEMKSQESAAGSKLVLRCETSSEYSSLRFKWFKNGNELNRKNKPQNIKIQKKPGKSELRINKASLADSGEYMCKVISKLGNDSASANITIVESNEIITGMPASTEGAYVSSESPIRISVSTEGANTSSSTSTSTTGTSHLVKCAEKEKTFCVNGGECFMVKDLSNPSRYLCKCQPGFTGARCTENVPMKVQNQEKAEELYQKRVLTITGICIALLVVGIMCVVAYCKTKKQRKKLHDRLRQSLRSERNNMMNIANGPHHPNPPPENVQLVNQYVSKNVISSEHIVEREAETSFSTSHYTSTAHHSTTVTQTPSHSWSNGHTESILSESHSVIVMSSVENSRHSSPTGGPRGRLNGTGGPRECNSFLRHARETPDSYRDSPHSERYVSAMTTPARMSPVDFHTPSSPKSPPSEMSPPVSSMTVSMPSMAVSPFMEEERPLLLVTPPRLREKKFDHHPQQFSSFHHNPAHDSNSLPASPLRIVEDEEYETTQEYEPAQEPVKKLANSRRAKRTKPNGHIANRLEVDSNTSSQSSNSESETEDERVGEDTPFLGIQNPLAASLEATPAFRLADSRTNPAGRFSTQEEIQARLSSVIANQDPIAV

Row | Structure (SMILES) | composite z-score [1] | composite z-score [2] | composite z-score [3] | composite z-score [4] | composite z-score [5] | composite z-score [6] | composite z-score [7] | z-score [8] | composite z-score [9] | composite z-score [10]
1 | CC(C)=NOC[C@@H](C)[C@H](OCc1ccccc1)C(C)C | 0.245 | -0.381 | -0.147 | -0.303 | -0.885 | -0.277 | -0.372 | 0.755 (inactive) | -0.21 | 0.163
2 | O=c1n(Cc2cc3c(cc2Cl)OCO3)c(=O)n2n1CC[C@@H]1C(=NOC[C@@H](O)COCc3ccco3)[C@H]3O[C@H]3[C@@H](O)[C@@H]12 | -0.247 | 0.28 | -0.0878 | 0.217 | 0.169 | -0.112 | 0.0421 | 0.0388 (inactive) | -0.142 | 0.0398
3 | COC(=O)[C@@H]1CC[C@H](C)[C@@H](c2ccc(C)cc2)N1C(=O)c1ccc(C=NO[C@H](C)c2cn([C@@H]3COC[C@H]3O)nn2)cc1 | -0.591 | -0.314 | -0.0459 | 0.515 | 1.14 | 0.122 | 0.972 | 0.191 (inactive) | 0.165 | -0.124
4 | CC(=O)OC[C@H]1O[C@H](CC=NO[C@H](C)c2cn([C@H](CO)Cc3ccccc3)nn2)C=C[C@@H]1OC(C)=O | -0.789 | 0.379 | -0.087 | 0.541 | 0.911 | 1.33 | 0.711 | 0.235 (inactive) | 0.246 | -0.201
5 | CO[C@@H]1COC(=O)[C@@H]2CCCN2C(=O)[C@@H](C)COC(=O)CC=C[C@H]1C | -0.776 | 0.313 | -0.122 | 0.397 | 0.5 | 0.0187 | 1.02 | 0.719 (inactive) | 0.271 | 0.607
6 | CCOC(=O)[C@H](CC(C)C)NC(=O)CCC1CC(OC(=O)NCc2cccc3ccccc23)CC2(CCCC(COC(=O)NCC3CCCCC3)O2)O1 (stereo not given in full) | -0.338 | 0.194 | -0.0744 | 0.54 | 0.763 | 0.589 | 0.907 | 0.791 (inactive) | 0.615 | 0.0623
7 | COc1ccc(COC(=O)NN=C2C[C@@H](O)[C@@H](O)[C@@H]3[C@@H]4C(=O)N(C5CCCCC5)C(=O)[C@@H]4CC[C@H]23)cc1 | 1.21 | 0.588 | -0.0784 | -0.396 | -0.961 | -0.255 | -0.194 | 0.248 (inactive) | 0.524 | -0.409
8 | O=C1CCCC=C1C(O)CCOC(c1ccccc1)(c1ccccc1)c1ccccc1 (stereo not given) | -0.282 | 0.422 | -0.144 | 0.0954 | -0.0617 | -0.229 | -0.132 | -0.0611 (inactive) | -0.405 | -0.069
9 | CCc1cc2c(nc1CC)CCN(CCC(C)=NO[C@H](C)c1cn([C@H](CO)Cc3ccccc3)nn1)C2 | 0.111 | 0.985 | -0.0154 | 0.0116 | -0.0913 | 0.107 | 0.595 | 0.834 (inactive) | -0.129 | -0.249
10 | COC(=O)CC=C[C@@H](C)[C@@H](C=NO[C@H](C)c1cn([C@@H]2COC[C@H]2O)nn1)NS(=O)(=O)c1ccc(C)cc1 | -0.279 | 0.612 | -0.0027 | 0.575 | 0.283 | 0.0806 | 0.928 | -1.24 (inactive) | 0.374 | -0.166
11 | CC(C)CON=C1C[C@@H](O)[C@@H](O)[C@@H]2[C@@H]3C(=O)N(C(C)(C)C)C(=O)[C@@H]3CC[C@H]12 | 1.33 | 0.275 | -0.133 | -0.136 | -0.681 | 0.414 | -0.099 | -0.392 (inactive) | -0.142 | -0.21
12 | CCOC(=O)[C@H](CC(C)C)NC(=O)CCC1CC(OC(=O)NCCc2ccc(F)cc2)CC2(CCCC(COC(=O)NCC3CCCCC3)O2)O1 (stereo not given in full) | -0.595 | 0.101 | -0.0652 | 0.817 | 0.482 | 0.301 | 1.1 | 0.605 (inactive) | -0.0627 | -0.19
13 | CO[C@@H]1COC(=O)[C@H](CCSC)NC(=O)CC=C[C@@H](C)COC(=O)[C@H](C)NC(=O)CC=C[C@H]1C | -0.605 | 1.03 | -0.129 | 0.347 | 0.115 | -0.343 | 0.871 | -0.0159 (inactive) | 0.457 | 0.408
14 | CCc1cc2c(nc1CC)CCN(CCC(C)=NO[C@H](C)c1cn([C@@H]3COC[C@H]3O)nn1)C2 | -0.141 | -0.0699 | -0.0015 | 0.0444 | 0.199 | -0.174 | -0.365 | -0.0345 (inactive) | 0.224 | -0.0994
15 | CO[C@H]1COC(=O)CC=C[C@H](C)COC(=O)[C@@H](C)NC(=O)CC=C[C@@H]1C | -0.512 | 1.94 | -0.0996 | 0.231 | -0.0457 | -0.79 | 0.219 | 0.464 (inactive) | -0.214 | 0.0794
16 | CC(C)=CCCC(C)=CCON=C1C[C@@H](O)[C@@H](O)[C@@H]2[C@@H]3C(=O)N(C4CCCCC4)C(=O)[C@@H]3CC[C@@H]12 | 1.18 | 0.76 | -0.132 | 0.332 | -0.0557 | -0.148 | 0.598 | 0.735 (inactive) | 0.0152 | -0.374
17 | CC[C@@H](c1ccccc1)n1c(=O)n2n(c1=O)[C@H]1[C@H](O)[C@@H]3O[C@@H]3C(=NOC[C@@H](O)COCc3ccco3)[C@H]1CC2 | -0.437 | 0.615 | -0.116 | 0.25 | -1.17 | -0.552 | 0.727 | 0.0269 (inactive) | -0.113 | -0.741
18 | COc1ccc(O[C@H]2C=C[C@@H](c3ccccc3)O[C@@H]2CON=C2[C@H]3CCn4c(=O)n(-c5ccccc5)c(=O)n4[C@H]3[C@H](O)[C@@H]3O[C@H]23)cc1 | -0.135 | 0.451 | -0.0973 | 0.372 | 1.24 | 0.238 | 0.63 | -0.243 (inactive) | 0.358 | 0.197
19 | C=CC[C@@H]1C=C[C@H](ON=C(C)CCN2CCc3nc(-c4ccccc4)c(-c4ccccc4)cc3C2)[C@@H](CO)O1 | -0.374 | 1.11 | -0.2 | 0.34 | 0.65 | 0.464 | 0.942 | 1.23 (inactive) | 0.197 | 0.0393
20 | COCCNC(=O)OCC1CCCC2(CC(OC(=O)NCc3ccc4c(c3)OCO4)CC(CCC(=O)N[C@@H](C)C(=O)OC)O2)O1 (stereo not given in full) | -0.463 | 0.362 | -0.116 | 0.387 | 1.05 | 0.191 | 0.699 | 0.502 (inactive) | 0.171 | -0.0994
21 | CON=C[C@@H](NS(=O)(=O)c1ccc(C)cc1)[C@H](C)C=CCC(=O)OC | -0.303 | 0.0827 | -0.125 | -0.224 | -0.98 | -0.23 | 0.0812 | 0.494 (inactive) | -0.371 | -0.189
22 | CCCNC(=O)OC[C@H]1O[C@H](CCON=C(C)CCC(=O)OC[C@H]2O[C@H](c3ccccc3)C=C[C@@H]2Oc2ccc(OC)cc2)C=C[C@@H]1Oc1ccc(OC)cc1 | -0.302 | 0.21 | -0.127 | -0.178 | -0.843 | -0.311 | -0.731 | 0.862 (inactive) | 0.0494 | -0.0618
23 | CCOC(=O)[C@H](CC(C)C)NC(=O)CCC1CC(OC(=O)NCc2ccc3c(c2)OCO3)CC2(CCCC(COC(=O)NCCCN3CCCC3=O)O2)O1 (stereo not given in full) | -0.303 | 0.322 | -0.087 | 0.706 | 0.99 | 0.817 | 0.984 | 0.584 (inactive) | 0.465 | -0.0645
24 | CC(=O)OC[C@H]1OC(ON=CC[C@@H]2C=C[C@H](OC(C)=O)[C@@H](COC(C)=O)O2)[C@H](OC(C)=O)[C@@H](OC(C)=O)[C@@H]1OC(C)=O (stereo not given in full) | -0.314 | 0.585 | -0.076 | 0.398 | 0.94 | -0.555 | -0.595 | -0.0946 (inactive) | 0.52 | 0.0972
25 | CCOC(=O)[C@H](Cc1ccccc1)NC(=O)CCC1CC(OC(=O)NCc2cccc3ccccc23)CC2(CCCC(COC(=O)NCC(c3ccccc3)c3ccccc3)O2)O1 (stereo not given in full) | -0.222 | 0.578 | -0.0753 | 0.326 | 0.928 | 0.301 | 1.04 | 0.631 (inactive) | 0.329 | -0.169
26 | Cc1cc2c(nc1C)CCCCN2CC(C)ON=C1[C@H]2CCn3c(=O)n(-c4ccccc4)c(=O)n3[C@H]2[C@H](O)[C@@H]2O[C@H]12 (stereo not given in full) | -0.455 | 0.288 | 0.0051 | 0.756 | 0.942 | -0.349 | 0.8 | -0.446 (inactive) | 0.557 | -0.0346
27 | COc1cccc([C@H]2Oc3ccc(OC)cc3C(=NOC(C)CN3CCCCc4nc(C)c(C)cc43)[C@@H]2O)c1 (stereo not given in full) | 0.161 | -0.0173 | -0.0005 | 0.561 | 0.0879 | 0.996 | 0.632 | -2.06 (inactive) | -0.0285 | 0.0854
28 | CCOC(=O)NN=C1C[C@@H](O)[C@@H](O)[C@@H]2[C@@H]3C(=O)N(c4cccc(Oc5ccccc5)c4)C(=O)[C@@H]3CC[C@@H]12 | -0.216 | 1.21 | -0.085 | 0.542 | -0.202 | 0.823 | 0.81 | -0.233 (inactive) | 0.0218 | -0.249
29 | CO[C@H]1COC(=O)CC=C[C@@H](C)[C@H](OC)COC(=O)[C@@H]2CCCN2C(=O)CC=C[C@@H]1C | -0.479 | 2.11 | -0.17 | -0.0728 | -0.162 | -0.591 | 0.87 | -0.273 (inactive) | 0.374 | -0.169
30 | COc1cccc([C@H]2Oc3ccc(OC)cc3C(=NO[C@@H]3O[C@H](COC(C)=O)[C@@H](OC(C)=O)[C@H](OC(C)=O)[C@H]3OC(C)=O)[C@@H]2O)c1 | -0.533 | 0.974 | -0.116 | 0.326 | 0.842 | -0.62 | -0.782 | 1.59 (inactive) | 0.198 | 0.0972
